The values that follow come from PubChem BioAssay (EPA / NIEHS).

For experiment [1], the target named is Oxysterols receptor LXR-alpha (Homo sapiens) (UniProt Q13133). As to the kind of experiment: ATG_LXRa_TRANS: Attagene TRANS-FACTORIAL HepG2 Assay for human Liver X Receptor alpha (LXRa) (AID 2282980; active = hit-call score of the fitted dose curve at least 0.9, where 1 is the maximum). The conditions noted are these: HepG2 Attagene TRANS reporter, LXRa transactivation. The gist of the method:
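HepG2 cells transiently transfected with GAL4-UAS reporter units for chimeric NR-Gal4 proteins, exposed to chemicals for 24 h. Reporter mRNA quantified by RT-PCR and capillary electrophoresis; gain of signal fitted relative to DMSO.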

Experiment [2] addresses Hepatocyte nuclear factor 4-alpha (Homo sapiens) (UniProt P41235). As to the kind of experiment: ATG_HNF4a_TRANS: Attagene TRANS-FACTORIAL HepG2 Assay for human Hepatocyte Nuclear Factor 4 alpha (HNF4a) (AID 2282982; active = hit-call score of the fitted dose curve at least 0.9, where 1 is the maximum). The conditions noted are these: HepG2 HNF4a transactivation reporter, mRNA readout. In a few lines:
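In this trans-factorial format, a chimeric HNF4a-GAL4 fusion drives a GAL4-UAS reporter in transfected HepG2 liver cells. After 24 h treatment, reporter mRNA induction is measured by RT-PCR with capillary electrophoresis, relative to DMSO.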

Experiment [3] can be described thus: ATG_M_06_TRANS: Attagene TRANS-FACTORIAL HepG2 Assay for M06 Transcription Factor (Internal Marker) (AID 2282983; active = hit-call score of the fitted dose curve at least 0.9, where 1 is the maximum). The conditions noted are these: HepG2 Attagene TRANS M06 internal marker reporter. In a few lines:
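mRNA levels of a reporter transcript, quantified as FAM fluorescence on capillary electrophoresis, served as readout. HepG2 cells expressing exogenous GAL4-chimera reporter constructs were exposed for 24 h. Gain of signal over DMSO was evaluated.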

Experiment [4] addresses Transcriptional activator Myb (Homo sapiens) (UniProt P10242). Nature of the experiment: ATG_Myb_CIS: Attagene CIS-FACTORIAL HepG2 Assay for human Myeloblastosis (Myb) Proto-Oncogene Transcription Factor (AID 2282986). The conditions noted are these: HepG2 Attagene CIS-FACTORIAL Myb reporter transcription; actives raise or lower the signal. The gist of the method:
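Transiently transfected HepG2 cells, treated 24 h. Reporter mRNA quantified by RT-PCR/capillary electrophoresis; bidirectional fit relative to DMSO.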

Experiment [5] concerns the target Nuclear respiratory factor 1 (Homo sapiens) (UniProt Q16656). As to the kind of experiment: ATG_NRF1_CIS: Attagene CIS-FACTORIAL HepG2 Assay for human Nuclear Respiratory Factor 1 (NRF1) Orphan Gene (AID 2282987). The settings on record: HepG2 NRF1 cis-element reporter, Attagene multiplex; actives raise or lower the signal. In a few lines: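 Cells (HepG2, transient MRTU transfection) are exposed to compound for 24 h, then RNA isolated and reporter mRNA amplified and fluorescently labelled. Fragments are separated by capillary electrophoresis; signal change is fitted bidirectionally relative to DMSO.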

Experiment [6] is described as follows: ATG_NFI_CIS: Attagene CIS-FACTORIAL HepG2 Assay for human Nuclear Factor I (NFI) (AID 2282989). The settings on record: HepG2 cis-regulatory reporter, NFI response element transcription; actives raise or lower the signal. In a few lines:
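Transfected HepG2 liver cells, exposed 24 h, supplied total RNA for oligo(dT) reverse transcription and reporter-specific PCR. Labelled, HpaI-cut fragments were sized by capillary electrophoresis; DMSO set the baseline for bidirectional fitting.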

Experiment [7] has as its target Myc proto-oncogene protein (Homo sapiens) (UniProt P01106). Nature of the experiment: ATG_Myc_CIS: Attagene CIS-FACTORIAL HepG2 Assay for human Myelocytomatosis (Myc) Proto-Oncogene Transcription Factor (AID 2282990). The conditions noted are these: HepG2, Attagene cis-reporter transcription factor activity; actives raise or lower the signal. In a few lines:
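HepG2 cells transiently transfected with multiple cis-promoter-driven reporter transcription units, so endogenous TF activity is read. After 24 h compound exposure, reporter mRNA was quantified by RT-PCR, 6-FAM labelling, HpaI digestion and capillary electrophoresis; bidirectional fit versus DMSO.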

A short description of experiment [8]: ATG_NF_kB_CIS: Attagene CIS-FACTORIAL HepG2 Assay for human Nuclear Factor Kappa B (NF-kB) (AID 2282991). The settings on record: HepG2 Attagene cis-factorial NF-kB reporter mRNA; actives raise or lower the signal. In a few lines:
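Measures mRNA induction of an NF-kB-responsive cis-element reporter in HepG2 cells transfected with multiple reporter units, sampled 24 h post-dosing; quantified by fluorescence after RT-PCR and capillary electrophoresis, fitted for activation or inhibition against DMSO.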

Experiment [9] is described as follows: ATG_NRF2_ARE_CIS: Attagene CIS-FACTORIAL HepG2 Assay for human Nuclear Factor Erythroid 2 Related Factor 2 (NFR2) response to Antioxidant Response Elements (ARE) (AID 2282992). The settings on record: HepG2 Attagene ARE/NRF2 reporter, transcription factor activity; actives raise or lower the signal. The gist of the method:
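Using transiently transfected HepG2 cells exposed for 24 h, reporter mRNA levels were determined by RT-PCR with fluorescent primer extension and capillary electrophoresis, analysed for gain or loss of signal against DMSO.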

Experiment [10] in a line: ATG_Oct_MLP_CIS: Attagene CIS-FACTORIAL HepG2 Assay for human Octamer-Binding Transcription Factor (Oct) (AID 2282993). The settings on record: HepG2 Attagene cis-factorial Oct reporter, mRNA; actives raise or lower the signal. In a few lines: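 Using HepG2 cells bearing transfected cis-reporter constructs, mRNA induction was read after 24 h by fluorescent RT-PCR and capillary electrophoresis, with DMSO defining baseline for gain- or loss-of-signal fits.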

In experiment [11] the target is Oxysterols receptor LXR-beta (Homo sapiens) (UniProt P55055). As to the kind of experiment: ATG_LXRb_TRANS: Attagene TRANS-FACTORIAL HepG2 Assay for human Liver X Receptor beta (LXRb) (AID 2282981; active = hit-call score of the fitted dose curve at least 0.9, where 1 is the maximum). The settings on record: HepG2 Attagene TRANS GAL4-LXRb reporter, mRNA. The gist of the method: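 Measures induction of a Gal4-driven reporter transcript in HepG2 cells expressing an exogenous LXRb-Gal4 fusion. Cells are exposed to compound for 24 h before RNA isolation and RT-PCR with capillary electrophoresis detection.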
Chain of Oxysterols receptor LXR-beta (Homo sapiens) (P55055 whole entry, looked up, the tested form may be a part): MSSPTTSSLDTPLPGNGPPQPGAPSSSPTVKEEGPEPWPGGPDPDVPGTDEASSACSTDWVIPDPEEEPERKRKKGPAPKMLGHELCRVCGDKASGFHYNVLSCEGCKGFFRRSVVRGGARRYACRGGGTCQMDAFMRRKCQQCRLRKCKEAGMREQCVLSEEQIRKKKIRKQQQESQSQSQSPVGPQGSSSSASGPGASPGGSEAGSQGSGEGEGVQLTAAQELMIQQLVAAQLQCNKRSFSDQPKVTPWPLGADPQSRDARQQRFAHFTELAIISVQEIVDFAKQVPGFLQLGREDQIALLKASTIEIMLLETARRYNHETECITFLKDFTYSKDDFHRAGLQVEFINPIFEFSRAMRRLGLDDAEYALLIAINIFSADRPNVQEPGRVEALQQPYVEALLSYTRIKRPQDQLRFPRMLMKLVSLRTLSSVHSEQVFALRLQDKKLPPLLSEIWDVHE

Experiment [12] deals with Cellular tumor antigen p53 (Homo sapiens) (UniProt P04637). As to the kind of experiment: ATG_p53_CIS: Attagene CIS-FACTORIAL HepG2 Assay for human p53 Transcription Factor (AID 2282994). The settings on record: HepG2 p53 cis-element reporter, Attagene mRNA; actives raise or lower the signal. In a few lines:
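In HepG2 cells, reporter transcription units under cis-regulatory promoters were transiently introduced. Following 24 h treatment, RNA was processed to labelled, digested cDNA fragments read by capillary electrophoresis; fitting was bidirectional versus DMSO.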

Experiment [13] in a line: BSK_3C_TissueFactor: BioMAP Diversity Plus: 3C Assay for Tissue Factor Biomarker Activity (AID 2282997). The conditions noted are these: BioMAP 3C HUVEC, tissue factor biomarker readout; actives raise or lower the signal. In a few lines: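 Tissue Factor measured by ELISA, 24 h after treatment of primary HUVEC in the BioMAP 3C setting.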
The nature of experiment [14]: BSK_3C_uPAR: BioMAP Diversity Plus: 3C Assay for Urokinase-type plasminogen activator receptor (uPAR) Biomarker Activity (AID 2282998). The settings on record: BioMAP 3C HUVEC, uPAR biomarker ELISA; actives raise or lower the signal. In a few lines:
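In this endothelial cell-based assay, human umbilical vein primary cells were treated with chemicals and harvested at 24 h. uPAR was quantified using ELISA, with gains or losses fitted relative to DMSO controls.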

The nature of experiment [15]: BSK_3C_VCAM1: BioMAP Diversity Plus: 3C Assay for Vascular cell adhesion molecule 1 (VCAM1) Biomarker Activity (AID 2282999). The conditions noted are these: BioMAP 3C HUVEC, VCAM1 ELISA, cytokine-stimulated; actives raise or lower the signal. The gist of the method: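 Vascular primary endothelium (human umbilical vein) was exposed to chemicals and assayed 24 h later. VCAM-1 levels came from ELISA, with DMSO serving as baseline for bidirectional fitting.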

Experiment [16] concerns the target Nuclear receptor subfamily 4 group A member 2 (Homo sapiens) (UniProt P43354). As to the kind of experiment: ATG_NURR1_TRANS: Attagene TRANS-FACTORIAL HepG2 Assay for human Nuclear Receptor Related Protein 1 (NURR1) (AID 2282985; active = hit-call score of the fitted dose curve at least 0.9, where 1 is the maximum). The conditions noted are these: HepG2 Attagene TRANS reporter, mRNA readout. The gist of the method: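 Chimeric NR-Gal4 fusion activity measured in HepG2 after 24 h treatment. Reporter transcripts detected by RT-PCR and capillary electrophoresis fluorescence; positive-direction curve fitting against DMSO.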

The nature of experiment [17]: ATG_M_32_TRANS: Attagene TRANS-FACTORIAL HepG2 Assay for M32 Transcription Factor (Internal Marker) (AID 2282984; active = hit-call score of the fitted dose curve at least 0.9, where 1 is the maximum;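 also: transcript level of a background control reporter unit measured by RT-PCR and capillary electrophoresis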). The conditions noted are these: HepG2 Attagene TRANS M32 internal marker reporter. In a few lines:
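After 24 h dosing of transfected HepG2 cells, total RNA was reverse-transcribed, reporter sequences PCR-amplified, 6-FAM labelled by primer extension and HpaI-digested before capillary electrophoresis. Signal increase over DMSO was fitted.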

Records with an inconclusive call do not appear. Active and inactive are the calls of the source. The calls were made as follows, unless noted: active = hit-call score of the fitted dose curve at least 0.9, where 1 is the maximum; inactive = score below 0.9.

Chain of Nuclear receptor subfamily 4 group A member 2 (Homo sapiens) (P43354 whole entry, looked up, the tested form may be a part): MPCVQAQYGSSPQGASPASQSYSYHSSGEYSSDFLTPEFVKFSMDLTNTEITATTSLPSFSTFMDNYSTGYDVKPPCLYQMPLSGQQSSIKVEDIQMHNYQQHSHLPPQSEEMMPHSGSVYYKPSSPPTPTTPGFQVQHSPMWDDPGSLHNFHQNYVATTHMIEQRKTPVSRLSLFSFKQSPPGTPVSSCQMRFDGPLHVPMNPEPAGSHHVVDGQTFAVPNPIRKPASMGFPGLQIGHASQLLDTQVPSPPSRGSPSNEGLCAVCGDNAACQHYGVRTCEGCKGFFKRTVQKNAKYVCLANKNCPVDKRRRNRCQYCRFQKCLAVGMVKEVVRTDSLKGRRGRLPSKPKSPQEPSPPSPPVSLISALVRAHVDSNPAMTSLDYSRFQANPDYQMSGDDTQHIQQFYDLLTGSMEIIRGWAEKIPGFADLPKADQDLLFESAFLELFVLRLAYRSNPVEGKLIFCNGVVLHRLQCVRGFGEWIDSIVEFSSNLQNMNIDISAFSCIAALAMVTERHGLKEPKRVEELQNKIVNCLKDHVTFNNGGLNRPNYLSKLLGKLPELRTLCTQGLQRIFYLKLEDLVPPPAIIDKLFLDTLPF
Chain of Nuclear respiratory factor 1 (Homo sapiens) (Q16656 whole entry, looked up, the tested form may be a part): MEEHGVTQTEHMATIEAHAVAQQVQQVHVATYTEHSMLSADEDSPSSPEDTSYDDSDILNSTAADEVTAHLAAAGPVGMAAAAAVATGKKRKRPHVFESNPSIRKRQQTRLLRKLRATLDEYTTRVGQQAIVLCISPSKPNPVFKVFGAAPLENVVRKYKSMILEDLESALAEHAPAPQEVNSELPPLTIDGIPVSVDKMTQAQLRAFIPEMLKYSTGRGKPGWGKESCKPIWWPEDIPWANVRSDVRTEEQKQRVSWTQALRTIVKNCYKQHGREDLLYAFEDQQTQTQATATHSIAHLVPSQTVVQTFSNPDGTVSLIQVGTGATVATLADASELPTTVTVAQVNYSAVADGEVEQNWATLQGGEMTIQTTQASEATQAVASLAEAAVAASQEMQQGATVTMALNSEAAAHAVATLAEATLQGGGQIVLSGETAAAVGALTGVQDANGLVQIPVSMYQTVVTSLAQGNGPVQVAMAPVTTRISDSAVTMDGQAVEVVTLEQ
Chain of Cellular tumor antigen p53 (Homo sapiens) (P04637 whole entry, looked up, the tested form may be a part): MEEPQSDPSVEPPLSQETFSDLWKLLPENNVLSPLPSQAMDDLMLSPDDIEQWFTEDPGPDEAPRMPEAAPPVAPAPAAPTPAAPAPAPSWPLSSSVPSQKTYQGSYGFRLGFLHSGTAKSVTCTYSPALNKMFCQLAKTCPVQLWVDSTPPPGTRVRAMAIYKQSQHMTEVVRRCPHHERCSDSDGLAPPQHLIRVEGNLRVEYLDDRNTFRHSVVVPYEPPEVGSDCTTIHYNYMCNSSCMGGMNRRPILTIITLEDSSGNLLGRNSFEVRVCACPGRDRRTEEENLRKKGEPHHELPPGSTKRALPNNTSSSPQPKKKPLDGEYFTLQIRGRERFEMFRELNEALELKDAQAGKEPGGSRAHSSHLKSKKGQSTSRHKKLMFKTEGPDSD
Chain of Oxysterols receptor LXR-alpha (Homo sapiens) (Q13133 whole entry, looked up, the tested form may be a part): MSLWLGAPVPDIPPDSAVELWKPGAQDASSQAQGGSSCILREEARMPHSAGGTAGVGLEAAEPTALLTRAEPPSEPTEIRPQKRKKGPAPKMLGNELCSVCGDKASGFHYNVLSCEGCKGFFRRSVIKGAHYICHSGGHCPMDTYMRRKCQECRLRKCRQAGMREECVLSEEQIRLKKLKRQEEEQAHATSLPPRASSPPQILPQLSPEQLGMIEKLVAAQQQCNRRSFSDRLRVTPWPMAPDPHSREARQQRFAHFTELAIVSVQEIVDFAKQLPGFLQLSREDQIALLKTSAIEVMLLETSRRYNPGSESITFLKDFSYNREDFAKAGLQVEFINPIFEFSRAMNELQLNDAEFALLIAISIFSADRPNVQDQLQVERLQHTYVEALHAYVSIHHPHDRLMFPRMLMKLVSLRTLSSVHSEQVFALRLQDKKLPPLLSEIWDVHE
Chain of Myc proto-oncogene protein (Homo sapiens) (P01106 whole entry, looked up): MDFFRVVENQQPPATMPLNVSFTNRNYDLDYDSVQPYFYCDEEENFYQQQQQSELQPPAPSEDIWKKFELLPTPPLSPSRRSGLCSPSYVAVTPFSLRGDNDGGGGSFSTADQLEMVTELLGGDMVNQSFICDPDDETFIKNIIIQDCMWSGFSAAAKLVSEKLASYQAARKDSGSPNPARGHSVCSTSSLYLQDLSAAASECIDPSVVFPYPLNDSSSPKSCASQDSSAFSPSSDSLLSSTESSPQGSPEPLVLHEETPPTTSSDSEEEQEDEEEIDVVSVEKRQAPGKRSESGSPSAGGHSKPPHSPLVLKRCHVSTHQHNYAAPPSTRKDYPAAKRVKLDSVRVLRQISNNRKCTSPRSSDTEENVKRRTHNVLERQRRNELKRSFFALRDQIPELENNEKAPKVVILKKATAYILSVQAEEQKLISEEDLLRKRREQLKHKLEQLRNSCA
Chain of Transcriptional activator Myb (Homo sapiens) (P10242 whole entry, looked up): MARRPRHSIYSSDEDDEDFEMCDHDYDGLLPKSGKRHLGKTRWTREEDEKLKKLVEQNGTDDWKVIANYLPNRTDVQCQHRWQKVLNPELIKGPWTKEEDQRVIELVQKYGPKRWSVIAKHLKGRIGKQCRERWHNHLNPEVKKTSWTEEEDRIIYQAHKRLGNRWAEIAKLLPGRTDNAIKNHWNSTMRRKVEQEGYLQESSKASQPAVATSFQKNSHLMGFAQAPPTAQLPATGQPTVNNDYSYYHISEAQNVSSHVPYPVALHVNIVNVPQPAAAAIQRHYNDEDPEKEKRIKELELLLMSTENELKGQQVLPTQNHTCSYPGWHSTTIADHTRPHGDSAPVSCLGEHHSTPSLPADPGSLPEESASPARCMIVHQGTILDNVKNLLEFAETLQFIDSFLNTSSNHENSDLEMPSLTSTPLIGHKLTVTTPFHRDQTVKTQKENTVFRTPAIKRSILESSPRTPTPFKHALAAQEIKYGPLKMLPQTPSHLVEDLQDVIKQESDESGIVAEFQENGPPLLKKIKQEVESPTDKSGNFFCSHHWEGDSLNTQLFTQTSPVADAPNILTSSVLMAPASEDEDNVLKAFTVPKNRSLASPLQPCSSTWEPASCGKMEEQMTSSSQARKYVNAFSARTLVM
Chain of Hepatocyte nuclear factor 4-alpha (Homo sapiens) (P41235 whole entry, looked up, the tested form may be a part): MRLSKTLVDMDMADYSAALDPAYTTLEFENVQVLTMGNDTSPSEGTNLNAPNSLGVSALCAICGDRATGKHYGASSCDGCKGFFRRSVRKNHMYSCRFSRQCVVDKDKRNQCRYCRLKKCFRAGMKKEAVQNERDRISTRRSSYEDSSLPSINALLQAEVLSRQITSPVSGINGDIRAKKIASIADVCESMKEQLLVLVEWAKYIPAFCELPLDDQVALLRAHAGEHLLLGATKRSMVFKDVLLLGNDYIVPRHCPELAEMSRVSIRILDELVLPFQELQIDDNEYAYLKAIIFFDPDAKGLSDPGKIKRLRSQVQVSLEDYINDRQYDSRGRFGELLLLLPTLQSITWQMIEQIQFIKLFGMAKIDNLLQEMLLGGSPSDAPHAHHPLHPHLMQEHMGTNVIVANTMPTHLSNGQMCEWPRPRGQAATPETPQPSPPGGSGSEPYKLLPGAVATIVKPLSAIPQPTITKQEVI

Turning to `CCC(C)N` (configuration not stated), the compound was called inactive in experiment [1], in [2], in [3], in [4], in [5] and in experiment [6]. Further, the compound was classed as inactive in [7], in experiment [8], in experiment [9] and in [10].

On to `Oc1c(Cl)cc(Cl)c(Cl)c1Cl`, for which the call in experiment [1], in [11], in experiment [2], in experiment [3], in experiment [4] and in experiment [5] was inactive. Also, the result in experiment [6], in experiment [7], in experiment [8] and in experiment [12] was inactive. The AC50 in experiment [9] was 27.1 µM (active); in experiment [10], 100 µM (active); in experiment [13], 23.8 µM (active); in experiment [14], 20 µM (active); in experiment [15], 20 µM (active).

As for `COc1cc(O)c(C(=O)c2ccccc2)cc1S(=O)(=O)O`, the result in [1], in experiment [2], in [3], in experiment [16], in experiment [4] and in experiment [5] was inactive. The result in experiment [6], in experiment [7], in experiment [8] and in experiment [9] was inactive.

Consider `CCC[Si](OC)(OC)OC`, for which the outcome in experiment [1], in [11], in experiment [2], in experiment [17], in [16] and in experiment [4] was inactive. The compound was classed as inactive in experiment [5], in [6], in [7], in [9], in [10] and in experiment [12].

Take `CC(C)COC(=O)CC(C(=O)OCC(C)C)S(=O)(=O)O` (configuration not stated): the result in experiment [1], in experiment [11], in [4], in experiment [5], in experiment [6] and in experiment [7] was inactive. In addition, the outcome in experiment [8], in experiment [9], in experiment [10] and in [12] was inactive.

On to `Cc1ccc2c(c1)CCCN2`, for which the compound was called inactive in experiment [1], in [2], in experiment [3], in experiment [17], in experiment [16] and in experiment [4]. For the same compound, the result in experiment [5], in [6], in experiment [7], in experiment [9] and in experiment [10] was inactive.

`C=C[Si](OCCOC)(OCCOC)OCCOC`: the call in experiment [1], in experiment [11], in experiment [2], in experiment [17], in experiment [4] and in experiment [5] was inactive. Also, the result in [6], in experiment [7], in [9], in [10] and in experiment [12] was inactive.

In the case of `CC(C)CCOCc1ccccc1`, the compound was classed as inactive in [1], in experiment [11], in experiment [17], in [16], in [4] and in [5]. Besides, the compound was called inactive in [6], in experiment [7], in experiment [8], in experiment [9] and in experiment [10].

Turning to `O=C(O[C@@H]1Cc2c(O)cc(O)cc2O[C@@H]1c1cc(O)c(O)c(O)c1)c1cc(O)c(O)c(O)c1`, the compound was classed as inactive in experiment [1], in experiment [11], in experiment [3], in [17], in [16] and in [4]. The compound was called inactive in experiment [6], in experiment [7], in [8], in experiment [9] and in experiment [12].

For the compound `CCCCCCCCCCCCCCCCCCOS(=O)(=O)O`, the compound was called inactive in [1], in experiment [11], in experiment [2], in [17], in experiment [4] and in experiment [7]. Moreover, the AC50 in experiment [16] was 179 µM (active); in experiment [6] it was 33.4 µM (active); in [8], 58.1 µM (active); in experiment [9], 13.7 µM (active); in [12] it was 18.4 µM (active).
